About 83,000 compounds went through this panel and 20% of them were active in at least one assay; those are over-represented in the sample as a whole.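 Each cell line was grown in a 96-well plate and treated with one concentration of compound for 48 hours. Values below 10 were considered active.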 Values without a mark were called inactive. The source made the active and inactive calls.
Legend:
Assay in all cases: NCI-60 one-dose screen, 48 h (100 = growth as untreated, 0 = no growth, -100 = all killed)
[1] = test system: NCI-H23 lung; conditions: 10 µM unless noted
[2] = test system: 786-0 renal; conditions: 10 µM unless noted
[3] = test system: DU-145 prostate; conditions: 10 µM unless noted
[4] = test system: MDA-MB-231 breast; conditions: 10 µM unless noted
[5] = test system: SF-268 CNS; conditions: 10 µM unless noted
[6] = test system: SF-539 CNS; conditions: 10 µM unless noted
[7] = test system: M14 melanoma; conditions: 10 µM unless noted
[8] = test system: HCT-15 colon; conditions: 10 µM
[9] = test system: UACC-62 melanoma; conditions: 10 µM unless noted
[10] = test system: LOX IMVI melanoma; conditions: 10 µM unless noted
[11] = test system: SK-MEL-28 melanoma; conditions: 10 µM unless noted
[12] = test system: ACHN renal; conditions: 10 µM unless noted
[13] = test system: OVCAR-5 ovarian; conditions: 10 µM unless noted
[14] = test system: OVCAR-3 ovarian; conditions: 10 µM unless noted
[15] = test system: NCI/ADR-RES ovarian; conditions: 10 µM unless noted
[16] = test system: T-47D breast; conditions: 10 µM unless noted
[17] = test system: MDA-MB-435 melanoma; conditions: 10 µM unless noted
[18] = test system: SW-620 colon; conditions: 10 µM unless noted
[19] = test system: MCF7 breast; conditions: 10 µM unless noted
[20] = test system: KM12 colon; conditions: 10 µM unless noted

Row | SMILES | growth [1] | growth [2] | growth [3] | growth [4] | growth [5] | growth [6] | growth [7] | growth [8] | growth [9] | growth [10] | growth [11] | growth [12] | growth [13] | growth [14] | growth [15] | growth [16] | growth [17] | growth [18] | growth [19] | growth [20]
1 | CC(=O)[O][Hg][c]1nc2c(c(=O)n(C)c(=O)n2C)n1C | 106% | 102% | 107% | 102% | 110% | 104% | 101% | 107% | 96.3% | -28.5% (active) | 90.1% | 112% | 117% | 110% | 114% | 88.8% | 92.4% | 71.1% | 73.3% | 96.6%
2 | O=S(=O)(O)c1ccc(-c2ccc([As](=O)(O)O)cc2)cc1 | 105% | 103% | 110% | 104% | 98.5% | 105% | 100% | 103% | 98% | 99.8% | 103% | 105% | 106% | 107% | 108% | 89.5% | 103% | 103% | 103% | 105%
3 | CC1(C)N=C(N)N=C(N)N1c1ccc(OCCCCNC(=O)c2ccc(S(=O)(=O)F)cc2)c(Cl)c1 | 68.1% | 40.9% | 55% | 105% | 40.7% | 64.9% | 70.1% | 94.9% | 44.1% | 25.7% | 96% | 96.9% | 56.2% | 119% | 109% | 104% | 30.6% | 35.1% | 34.7% | 66.5%
